Measured values taken from PubChem BioAssay (Tox21).
Records with an inconclusive call do not appear. Where a call stands in place of a potency, no number is given. Some structures have more than one record in an assay (separate samples or runs), and their calls can disagree. The source made the active and inactive calls. Calls come from the whole dose curve; as a rule, active = well fitted cell-killing curve with a large enough effect in the repeat runs; inconclusive = weak or mixed curves, or effect the other way; inactive = flat fitted curve, though single readings scatter.

Assay: qHTS assay to identify small molecule antagonists of the estrogen receptor alpha (ER-alpha) signaling pathway using the BG1 cell line in the presence of 0.1 nM 17-beta-estradiol - cell viability counter screen (AID 1259241); note: nearly all actives have a fitted effect of over 40% in size
Details: VM7Luc4E2 (BG1) viability, CellTiter-Fluor protease, 22 h, 0.1 nM estradiol agonist added; series mostly up to 92.4 µM; activity change, negative = cytotoxicity: at the top concentration
Procedure, shortened: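 Cells were plated and left 24 hr, compounds in DMSO were pinned in, 17beta-estradiol was added to 0.1 nM final, and after 22 hr CellTiter-Fluor reagent was added for 30 min before fluorescence was read.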
Potency is the fitted concentration of half-maximal effect.

| SMILES | Potency | activity change, negative = cytotoxicity |
| --- | --- | --- |
| O=Cc1ccccc1O | inactive | – |
| C[C@]12CCC(=O)C=C1CC[C@@H]1[C@@H]2C(=O)C[C@@]2(C)[C@H]1CC[C@]2(O)C(=O)CO | inactive | – |
| O=[N+]([O-])c1ccc2c(c1)Cc1ccccc1-2 | inactive | – |
| S=C(NC1CCCCC1)NC1CCCCC1 | inactive | – |
| c1ccc2sc(SSN3CCOCC3)nc2c1 | inactive | – |
| CN(C)CCN(Cc1cccs1)c1ccccn1 | inactive | – |
| OC1CCCCCCCCCCC1 | inactive | – |
| COC(=O)CCC(=O)OC | inactive | – |
| CCCCC(CC)COCC1CO1 (stereo not drawn) | inactive | – |
| Nc1ccccc1N | – | -22.1% (inactive) |
| CCC(C)CO (stereo not drawn) | inactive | – |
| Nc1ncnc2nc[nH]c12 | inactive | – |
| c1cc(N(CC2CO2)CC2CO2)ccc1OCC1CO1 (stereo not drawn) | – | -10.5% (inactive) |
| Nc1ccc(Nc2ccccc2)cc1 | – | -15.9% (inactive) |
| O=C(/C=C/C=C/c1ccc2c(c1)OCO2)N1CCCCC1 | inactive | – |
| CCCCOCCOCCO | inactive | – |
| c1ccc2c(c1)Oc1ccccc1S2 | inactive | – |
| c1ccncc1 | inactive | – |
| Nc1ccc(Cl)cc1Cl | inactive | – |
| CCCCCCCCCCCO | inactive | – |

| SMILES | Potency | activity change, negative = cytotoxicity |
| --- | --- | --- |
| CCCCOCCOCCOCCO | inactive | – |
| CCC(C)OC(=O)c1ccc(O)cc1 (stereo not drawn) | inactive | – |
| CCOC(=O)C(C#N)=C(c1ccccc1)c1ccccc1 | inactive | – |
| CCC(C)(O)CCCC(C)C (stereo not drawn) | inactive | – |
| CC(=O)CC/C=C(\C)CCC=C(C)C | inactive | – |
| CC1=CC2C3CC(C=C3C)C2C1 (stereo not drawn) | inactive | – |
| Cn1cnc([N+](=O)[O-])c1Sc1ncnc2nc[nH]c12 | – | 1.52% [at 42.5 µM] (inactive) |
| C=CC(C)(CCC=C(C)C)OC(C)=O (stereo not drawn) | inactive | – |
| CCCCNS(=O)(=O)c1ccccc1 | inactive | – |
| OC(CCl)CCl | inactive | – |
| COc1ccccc1/C=C/C=O | inactive | – |
| O=C(OCc1ccccc1)c1ccccc1O | inactive | – |
| c1cc(-c2ccncc2)ccn1 | inactive | – |
| CC(C)OB(OC(C)C)OC(C)C | inactive | – |
| CC(CCC(=O)O)(c1ccc(O)cc1)c1ccc(O)cc1 | inactive | – |
| CC(C)OC=O | inactive | – |
| COC(=O)C1=C(C)NC(C)=C(C(=O)OCCN(C)Cc2ccccc2)C1c1cccc([N+](=O)[O-])c1 (stereo not drawn) | 54.2 µM (active) | – |
| CC(C)=CCCC(C)CCO (stereo not drawn) | inactive | – |
| O=C(c1ccccc1)c1ccc(O)cc1O | – | -21.8% (inactive) |

Assay: qHTS assay to identify small molecule antagonists of the androgen receptor (AR) signaling pathway using the MDA cell line in the presence of 0.5 nM R1881 - cell viability counter screen (AID 1259242); note: nearly all actives have a fitted effect of over 45% in size
Details: MDA-kb2 viability, CellTiter-Fluor protease fluorescence, 16 h; series mostly up to 92.4 µM; viability change, negative = cytotoxic: at the top concentration
Procedure, shortened: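 MDA-kb2 cells (MMTV-luciferase, AR/GR responsive) were treated with compounds plus 0.5 nM R1881 (final) for 16 hr at 37C, 0% CO2. Viability was then read in the same wells as live-cell protease fluorescence (CellTiter-Fluor, 30 min).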

| SMILES | Potency | viability change, negative = cytotoxic |
| --- | --- | --- |
| O=Cc1ccccc1O | inactive | – |
| C[C@]12CCC(=O)C=C1CC[C@@H]1[C@@H]2C(=O)C[C@@]2(C)[C@H]1CC[C@]2(O)C(=O)CO | inactive | – |
| O=[N+]([O-])c1ccc2c(c1)Cc1ccccc1-2 | inactive | – |
| S=C(NC1CCCCC1)NC1CCCCC1 | inactive | – |
| c1ccc2sc(SSN3CCOCC3)nc2c1 | inactive | – |
| CN(C)CCN(Cc1cccs1)c1ccccn1 | inactive | – |
| OC1CCCCCCCCCCC1 | inactive | – |
| COC(=O)CCC(=O)OC | inactive | – |
| CCCCC(CC)COCC1CO1 (stereo not drawn) | inactive | – |
| Nc1ccccc1N | inactive | – |
| CCC(C)CO (stereo not drawn) | inactive | – |
| Nc1ncnc2nc[nH]c12 | inactive | – |
| c1cc(N(CC2CO2)CC2CO2)ccc1OCC1CO1 (stereo not drawn) | inactive | – |
| Nc1ccc(Nc2ccccc2)cc1 | inactive | – |
| O=C(/C=C/C=C/c1ccc2c(c1)OCO2)N1CCCCC1 | inactive | – |
| CCCCOCCOCCO | inactive | – |
| c1ccc2c(c1)Oc1ccccc1S2 | inactive | – |
| c1ccncc1 | inactive | – |
| Nc1ccc(Cl)cc1Cl | inactive | – |
| CCCCCCCCCCCO | inactive | – |

| SMILES | Potency | viability change, negative = cytotoxic |
| --- | --- | --- |
| CCCCOCCOCCOCCO | inactive | – |
| CCC(C)OC(=O)c1ccc(O)cc1 (stereo not drawn) | inactive | – |
| CCOC(=O)C(C#N)=C(c1ccccc1)c1ccccc1 | inactive | – |
| CCC(C)(O)CCCC(C)C (stereo not drawn) | inactive | – |
| CC(=O)CC/C=C(\C)CCC=C(C)C | inactive | – |
| CC1=CC2C3CC(C=C3C)C2C1 (stereo not drawn) | inactive | – |
| Cn1cnc([N+](=O)[O-])c1Sc1ncnc2nc[nH]c12 | – | -5.34% [at 42.5 µM] (inactive) |
| C=CC(C)(CCC=C(C)C)OC(C)=O (stereo not drawn) | inactive | – |
| CCCCNS(=O)(=O)c1ccccc1 | inactive | – |
| OC(CCl)CCl | inactive | – |
| COc1ccccc1/C=C/C=O | inactive | – |
| O=C(OCc1ccccc1)c1ccccc1O | inactive | – |
| c1cc(-c2ccncc2)ccn1 | inactive | – |
| CC(C)OB(OC(C)C)OC(C)C | inactive | – |
| CC(CCC(=O)O)(c1ccc(O)cc1)c1ccc(O)cc1 | inactive | – |
| CC(C)OC=O | inactive | – |
| COC(=O)C1=C(C)NC(C)=C(C(=O)OCCN(C)Cc2ccccc2)C1c1cccc([N+](=O)[O-])c1 (stereo not drawn) | 60.8 µM (active) and inactive | – |
| CC(C)=CCCC(C)CCO (stereo not drawn) | inactive | – |
| O=C(c1ccccc1)c1ccc(O)cc1O | inactive | – |
